Screening data from PubChem BioAssay.
This is a sample that favours compounds with a hit; in the whole collection about 3% have one here.
MITF TRPM1 HTS = MITF TRPM1 promoter activation in melanoma cells | SK-MEL-5 TRPM1-promoter luciferase, 24 h; % of positive control, neutral wells = 0 | activation, % at 12.5 µM | hit rate 0.75% among 300,000;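 active means mean activation of at least 80% with every replicate also reaching 80%; inconclusive means mean reaches 80% but some replicate falls short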;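 further: 0% = neutral control wells and 100% = parthenolide positive control wells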
PfHsp90 set2 = growth inhibition of yeast expressing Plasmodium Hsp90; S. cerevisiae expressing PfHsp90, BacTiter-Glo ATP, 48 h; yeast lacking PDR1 and PDR3 efflux regulators; inhibition, % at 9.4 µM; hit rate 0.32% among 310,000;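 active means every replicate shows inhibition above about 80%, whatever the replicate mean, limit read from the data; inconclusive means mean inhibition reaches the set limit but some replicate falls short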;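 further: 0% = DMSO neutral controls and 100% = 20 µM radicicol positive controls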
Vif inh = inhibitors of HIV Vif; inhibition, % at 7.49 µM; AID 602346; hit rate 0.35% among 340,000; HEK293T cells, Vif self-association by quenched fluorescence, imaging, 24 h; in the data active means inhibition above about 50%, passing the limit was not always enough; inconclusive means no clear call, values can overlap the other calls; inactive means below about 31%
N-glyco inh = N-linked glycosylation inhibition; D54 ERlucT glycosylation luciferase reporter, 24 h; percent of 100 nM tunicamycin response; reporter increase, % at 12.5 µM; hit rate 0.23% among 360,000; AID 588692;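 active means mean luciferase reporter signal, scaled so untreated is 0 and the glycosylation-blocking control 100, at or above a set limit in every replicate; inconclusive means mean reaches the limit but not every replicate does; inactive means mean below the limit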;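 further: luciferase carries N-glycosylation sites so blocking glycosylation raises the light; 0% = median of neutral control wells and 100% = median of 100 nM tunicamycin wells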
Wnt bcat act = activators of Wnt/beta-catenin signaling; Wnt/beta-catenin reporter cell assay, activator, plate reader; activation, % at 9.35 µM; hit rate 1.2% among 300,000; in the data active means activation above about 30%, passing the limit was not always enough; inconclusive means no clear call, values can overlap the other calls;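 further: 0% = neutral control wells and 100% = positive control wells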
esBAF inh = SWI/SNF esBAF complex inhibition; mouse ES cells, Bmi1-luciferase knock-in reporter, 24 h; 100% = twice the neutral-well signal; reporter increase, % at 12.5 µM; hit rate 2% among 350,000; in the data active means activation above about 40%; inconclusive means no clear call, values can overlap the other calls;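 further: 0% = median of the plate's neutral control wells and 100% = double that signal; a rise in the Bmi1 reporter signal indicates esBAF inhibition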
Numbers without * were called inactive; ? = inconclusive; . = no result shown.

SMILES	MITF TRPM1 HTS	PfHsp90 set2	Vif inh	N-glyco inh	Wnt bcat act	esBAF inh
O=C(c1cccs1)N1CCN(c2nc3c(F)cc(F)cc3s2)CC1	48.2	17.8	-0.9	1.9	1.1	43.1*
O/N=C/c1cn(-c2ccccc2)nc1-c1cccnc1	7.8	-20.2	-2.4	8.6	-0.2	.
CCOC(=O)CN1C(=O)S/C(=C/c2cc(C)n(C)c2C)C1=O	87.8*	5.8	.	1.3	40.5*	47.2*
Cc1ccc(SCC(=O)Nc2nccs2)cc1	58.2	-6.9	-6.3	-0.9	-0.1	24.0*
Cc1ccc(NC(=O)c2cccc(OC(F)F)c2)c(OC(F)F)c1	0.5	-0.2	0.0	1.9	0.9	3.6
COc1ccccc1CNC(=O)C[C@@H]1CC[C@H]2[C@@H](COC[C@H](O)CN2C(=O)Nc2ccc(Cl)cc2)O1	.	.	.	.	.	4.1
Nc1[nH]n(-c2ccccc2)c(=O)c1N=Nc1ccccc1	74.7	-24.4	-3.1	5.5	55.0*	53.9*
COc1ccccc1N1CCN(c2ccc3ccccc3n2)CC1	108.3*	-21.5	-5.9	-15.8	22.8	-6.8
CCC(Sc1nc2ccccc2s1)C(=O)Nc1nnc(C)s1 (stereo not given)	-5.9	.	-1.7	0.5	.	0.7
CN1/C(=C\C=C(/C#N)C(=O)Nc2ccccc2F)C(C)(C)c2ccccc21	10.6	15.7	28.5	-1.9	-7.1	7.8
CC1Cc2ccccc2N1C(=O)c1cc2sccc2n1Cc1ccc(F)cc1 (stereo not given)	-10.0	5.0	15.3	-2.2	.	-8.2
C[C@H]1CN([C@@H](C)CO)C(=O)c2cccc(NC(=O)Nc3ccc4c(c3)OCO4)c2O[C@@H]1CN(C)S(=O)(=O)c1cccs1	.	.	.	.	.	43.6*
Cc1cc(NN)nc(NS(=O)(=O)c2ccccc2Cl)n1	-2.9	-11.4	-15.7	-0.1	-0.5	.
O=C(COc1ccc(/C=N/NS(=O)(=O)c2ccccc2)cc1)Nc1cccc(Cl)c1	38.7	-28.2	-6.5	-4.6	3.4	-4.5
COc1cccc(Nc2nc3ccc(OC)cc3s2)c1	114.8*	-47.1	-16.6	-1.9	1.5	.
CC(C)(C)C(=O)c1cnc(Nc2ccccc2Cl)s1	143.9*	-18.3	-11.0	-10.9	.	?
O=C(OCn1ncc(Cl)c(Cl)c1=O)c1cccc(C(F)(F)F)c1	-92.3	99.0*	-3.0	-16.1	.	-2.8
Cc1cc2ncc(-c3ccccc3)nc2cc1C	37.0	15.8	-1.2	-15.9	44.8*	-11.6
CCOC(=O)c1sc2nc(OCCN3CCOCC3)cc(C)c2c1N	.	.	.	.	1.9	.
CC(=O)Oc1ccc(N2C(=O)C3C4C=CC(CO)(O4)C3C2=O)cc1 (stereo not given)	-9.7	-77.7	.	0.2	.	-4.8
COCc1cc(C)nc(SCC(=O)Nc2ccc(C)c(C)c2)c1C#N	35.8	-9.2	-13.8	0.5	-1.0	43.2*
O=C1NC(NS(=O)(=O)c2ccccc2)(C(F)(F)F)C(=O)N1CCc1ccccc1 (stereo not given)	6.3	-54.8	2.0	0.0	2.2	1.5
CCOC(=O)C1(Cc2cccc(OC)c2)CCCN(C(=O)c2cc(CC(C)C)[nH]n2)C1 (stereo not given)	67.8	16.6	.	.	-0.4	.
COc1ccc(OC(=O)Nc2ccccc2)cc1	?	-18.8	-5.6	-1.3	.	14.4
Cc1nc2ccc(C(=O)OCc3ccccc3Br)cc2nc1C	71.2	-16.7	0.1	-2.3	0.0	102.2*
SMILES	MITF TRPM1 HTS	PfHsp90 set2	Vif inh	N-glyco inh	Wnt bcat act	esBAF inh
Cc1nn(-c2nc3ccccc3[nH]2)c(N)c1-c1ccc(Cl)cc1	40.1	37.3	.	17.0	14.9	61.2*
Cc1cc(/C=C(\C#N)C(=O)NCC2CCCO2)c(C)n1-c1ccc(Cl)cc1 (stereo not given)	?	-3.2	-16.7	-4.0	.	87.6*
CCOc1cc(/C=N/NC(=O)C(=O)N/N=C/c2ccc(O)c(OCC)c2)ccc1O	.	-33.0	-4.9	1.6	-0.3	9.4
CNC(=O)C[C@H]1CC[C@H]2[C@@H](COc3ccc(NC(=O)Cc4cccs4)cc3C(=O)N2C)O1	.	.	.	.	.	-0.9
O=C(COc1cc(Cl)c(Cl)cc1Cl)Nc1cccc(O)c1	138.8*	-27.8	6.2	-10.3	45.2*	.
NC(=O)C1CCN(CC(=O)NCc2ccccc2)CC1	7.3	10.8	.	1.4	-1.1	-6.4
C[C@@H]1CCCCO[C@@H](CN(C)C(=O)CCC(F)(F)F)[C@@H](C)CN([C@@H](C)CO)C(=O)c2cc(NS(=O)(=O)c3ccc(Cl)cc3)ccc2O1	.	.	.	.	.	4.8
N#C/C(=C\c1cccs1)C(=O)NCc1ccccc1	4.6	-12.0	-2.3	3.9	3.2	.
CCOC(CNC(=O)CN1C(=O)COc2ccc(S(=O)(=O)N3CC(C)CC(C)C3)cc21)OCC (stereo not given)	-15.7	7.6	5.2	1.1	-2.7	2.5
CCOC(=O)/C=C/c1ccc2oc3ccccc3c(=O)c2c1	97.2*	-27.8	-16.1	-1.5	22.7	48.6*
CC[C@@]1(c2cccc(C)c2)C(=O)N(C(=O)OC)N1C(=O)OC	-43.1	-0.1	2.1	-4.7	-1.2	-3.0
CNC(=S)N(CCc1c(C)[nH]c2ccc(OC)cc12)Cc1cc(OC)c(OC)c(OC)c1	-10.0	-13.4	3.8	0.8	-1.8	-7.3
COCCNc1oc(/C=C/c2ccccc2)nc1C#N	102.8*	6.9	55.3*	-3.4	45.6*	.
O=C(COc1ccccc1[N+](=O)[O-])N1CCCc2ccccc21	-4.8	-2.7	-1.0	-2.3	3.5	9.6
CC1CC(C)CN(C(=O)CNC(=O)c2sc3ccccc3c2Cl)C1 (stereo not given)	64.4	8.1	-0.3	-2.8	11.8	23.0
CCOc1ccc(/C=C/C(=O)c2c(O)c3ccccc3oc2=O)cc1	-9.7	5.8	0.1	0.5	.	0.7
COc1ccc(C(=O)Nc2ccc3c(c2)C(=O)N(C)C[C@@H](OC)[C@H](C)CN[C@H](C)CO3)cc1	.	.	.	.	.	-2.4
C/C(=C\c1ccccc1)C(=O)Nc1nccs1	78.0	-22.1	8.6	-0.1	52.3*	?
C/C=C/c1ccc([C@@H]2[C@H](CO)N(Cc3ccccn3)[C@H]2CNC(=O)CC)cc1	.	.	.	.	.	0.4
Cc1nn(-c2ccccc2)c(/N=C/c2ccc(O)cc2)c1-c1ccccc1	83.4*	-11.5	-15.9	0.5	.	?
O=C(Nc1cccc(-c2ccc(N3CCOCC3)nn2)c1)c1ccccc1Cl	106.7*	.	10.8	-7.3	-3.2	54.1*
CC(=O)c1cccc(-c2ccnc3c2CC(C(=O)NCc2cccs2)O3)c1 (stereo not given)	.	.	0.8	34.5*	.	-29.0
Cc1cccc(-n2ncc3c(NCCCN4CCCC4=O)ncnc32)c1	27.0	6.4	-13.4	-2.1	29.1	.
Nc1ccc(C(=O)OCc2nc3ccccc3[nH]2)cc1	9.7	3.4	4.1	0.5	.	54.6*
